In PubChem BioAssay (Tox21):
Inconclusive results are not listed. A call without a number means that no potency is given here. Unmarked numbers belong to inactive results. Active and inactive are the calls of the source. The call rests on the fitted dose curve; in most records, active means well fitted curve in the direction sought with a large enough effect in the repeat runs; inconclusive means weak or mixed curves; inactive means no such curve, though single readings can be large; an effect the other way counts as inactive or inconclusive.

Key:
[1] = qHTS RealTime-Glo MT Cell Viability Assay in HepG2 cells - 40 hour (AID 1224870); further: nearly all actives have a fitted effect of over 50% in size; further: potency means the concentration at half of the fitted maximal effect
How it was run: (§1)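 Real-time viability: cells seeded at 600 per well together with NanoLuc and cell-permeant prosubstrate, compounds added after 5 h incubation. Luminescence tracked at 0, 8, 16, 24, 32 and 40 h of exposure.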

[2] = A CellTox Green Cytotoxicity Assay to monitor cytotoxicity in HEK293 cells - 40 hour (AID 1224871); further: nearly all actives have a fitted effect of over 45% in size; further: potency means the concentration at half of the fitted maximal effect
How it was run: (§2)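 Cytotoxicity was tracked continuously in HEK293 cells by a DNA-binding dye excluded from viable cells. Compounds were transferred in DMSO 5 h after seeding; fluorescence was recorded at intervals up to 40 h.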

[3] = qHTS RealTime-Glo MT Cell Viability Assay in HEK293 cells - 16 hour (AID 1224872); further: nearly all actives have a fitted effect of over 50% in size; further: potency means the concentration at half of the fitted maximal effect
How it was run: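 HEK293 cells seeded with NanoLuc/prosubstrate reagent, rested 5 h at 37 C, then dosed and kept at 37 C up to 40 h. Nonlytic real-time luminescence from viable cells read at 0, 8, 16, 24, 32 and 40 h.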

[4] = qHTS RealTime-Glo MT Cell Viability Assay in HepG2 cells - 8 hour (AID 1224873); further: nearly all actives have a fitted effect of over 55% in size
How it was run: as §1

[5] = qHTS RealTime-Glo MT Cell Viability Assay in HEK293 cells - 40 hour (AID 1224874); details: RealTime-Glo luminescence; max response: stronger effect = lower value; further: nearly all actives have a fitted effect of over 50% in size; further: potency means the concentration at half of the fitted maximal effect
How it was run: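 Nonlytic bioluminescent viability monitoring. HEK293 at 600 cells/well with reagent; 5 h settle; compound transfer by pintool; plates held at 37 C and read at set time points.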

[6] = A CellTox Green Cytotoxicity Assay to monitor cytotoxicity in HEK293 cells - 24 hour (AID 1224875); further: nearly all actives have a fitted effect of over 45% in size; further: potency means the concentration at half of the fitted maximal effect
How it was run: as §2

[7] = A CellTox Green Cytotoxicity Assay to monitor cytotoxicity in HepG2 cells - 16 hour (AID 1224876); further: nearly all actives have a fitted effect of over 45% in size; further: potency means the concentration at half of the fitted maximal effect
How it was run: (§3)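 Real-time, homogeneous cytotoxicity readout: dead-cell DNA staining by CellTox Green in HepG2 monolayers, fluorescence measured at timed intervals up to 40 h of continuous compound exposure.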

[8] = qHTS RealTime-Glo MT Cell Viability Assay in HepG2 cells - 32 hour (AID 1224877); further: nearly all actives have a fitted effect of over 55% in size; further: potency means the concentration at half of the fitted maximal effect
How it was run: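 HepG2 cells (600/well) were dispensed with RealTime-Glo reagents, incubated 5 h at 37 °C, then treated with compounds in DMSO for up to 40 h. Nonlytic NanoLuc luminescence reflecting viable cells was read at each stated time point.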

[9] = A CellTox Green Cytotoxicity Assay to monitor cytotoxicity in HepG2 cells - 24 hour (AID 1224878); further: nearly all actives have a fitted effect of over 45% in size; further: potency means the concentration at half of the fitted maximal effect
How it was run: as §3

[10] = A CellTox Green Cytotoxicity Assay to monitor cytotoxicity in HepG2 cells - 40 hour (AID 1224879); further: nearly all actives have a fitted effect of over 40% in size; further: potency means the concentration at half of the fitted maximal effect
How it was run: as §3

| Structure (SMILES) | Potency [1] | Potency [2] | Potency [3] | Potency [4] | max response [5] | Potency [6] | Potency [7] | Potency [8] | Potency [9] | Potency [10] | Potency [5] |
| --- | --- | --- | --- | --- | --- | --- | --- | --- | --- | --- | --- |
| Cc1[nH]cnc1CN1CCc2c(c3ccccc3n2C)C1=O | inactive | inactive | inactive | inactive | -24.4% | inactive | inactive | inactive | inactive | inactive | – |
| C=CC(C)(CCC=C(C)C)OC(=O)CC(C)C (stereo unspecified) | inactive | inactive | inactive | inactive | 7.92% | inactive | inactive | inactive | inactive | inactive | – |
| O=C(/C=C/c1ccc(O)c(O)c1)O[C@@H]1C[C@@](OC(=O)/C=C/c2ccc(O)c(O)c2)(C(=O)O)C[C@@H](O)[C@@H]1O | inactive | inactive | inactive | inactive | 3.32% | inactive | inactive | inactive | inactive | inactive | – |
| O=C(Cn1ccnc1[N+](=O)[O-])NCCO | inactive | inactive | inactive | inactive | 4.23% | inactive | inactive | inactive | inactive | inactive | – |
| CC(C)=CCC/C(C)=C/CC/C(C)=C/CCC(=O)OC/C=C(\C)CCC=C(C)C | inactive | inactive | inactive | inactive | 2.19% | inactive | inactive | inactive | inactive | inactive | – |
| O=C1c2ccccc2C(=O)C1c1ccc(Br)cc1 | inactive | inactive | inactive | inactive | -7.99% | inactive | inactive | inactive | inactive | inactive | – |
| CC1=C(CC=O)C(C)(C)CCC1 | inactive | inactive | inactive | inactive | -9.82% | inactive | inactive | inactive | inactive | inactive | – |
| OC1(c2ccccc2)CCNCC1 | inactive | inactive | inactive | inactive | 5.53% | inactive | inactive | inactive | inactive | inactive | – |
| CCc1ccccc1 | inactive | inactive | inactive | inactive | 10.2% | inactive | inactive | inactive | inactive | inactive | – |
| OC(CCN1CCCC1)(c1ccccc1)C1CCCCC1 (stereo unspecified) | inactive | inactive | inactive | inactive | -3.9% | inactive | inactive | inactive | inactive | inactive | – |
| Nc1ncnc2c1ncn2[C@H]1CC[C@@H](CO)O1 | inactive | inactive | inactive | inactive | 18.9% | inactive | inactive | inactive | inactive | inactive | – |
| N#CCc1ccc(Cl)cc1Cl | inactive | inactive | inactive | inactive | -14.5% | inactive | inactive | inactive | inactive | inactive | – |
| CCCCC(CC)CN (stereo unspecified) | inactive | inactive | inactive | inactive | 4.35% | inactive | inactive | inactive | inactive | inactive | – |
| CC1(C)[C@H](C(=O)O)N2C(=O)C[C@H]2S1(=O)=O | inactive | inactive | inactive | inactive | 1.99% | inactive | inactive | inactive | inactive | inactive | – |
| O=C(O)c1ccc(OCCCOc2ccc(C(=O)O)cc2)cc1 | inactive | inactive | inactive | inactive | – | inactive | inactive | inactive | inactive | inactive | – |
| Nc1cccc2c1CN(C1CCC(=O)NC1=O)C2=O (stereo unspecified) | inactive | inactive | inactive | inactive | – | inactive | inactive | inactive | inactive | inactive | – |
| CN1CCCC(CC2c3ccccc3Sc3ccccc32)C1 (stereo unspecified) | 26.8 µM (active) | 23.9 µM (active) | – | inactive | – | 23.9 µM (active) | 23.9 µM (active) | 23.9 µM (active) | 21.3 µM (active) | 23.9 µM (active) | 23.9 µM (active) |
| OCCOCC#CCOCCO | inactive | inactive | inactive | inactive | – | inactive | inactive | inactive | inactive | inactive | – |
| CC(C)C=O | inactive | inactive | inactive | inactive | – | inactive | inactive | inactive | inactive | inactive | – |
| CC1CC(C)C(=O)C1=O (stereo unspecified) | inactive | inactive | – | inactive | – | inactive | inactive | inactive | inactive | inactive | 13.8 µM (active) |
| COc1cc(Nc2c(C#N)cnc3cc(OCCCN4CCN(C)CC4)c(OC)cc23)c(Cl)cc1Cl | 23.9 µM (active) | 21.3 µM (active) | 19 µM (active) | – | – | 21.3 µM (active) | 23.9 µM (active) | 21.3 µM (active) | 16.9 µM (active) | 9.52 µM (active) | – |
| CCOC(=O)c1ccc(OCCN2C[C@H](O)[C@@H](O)[C@H](O)[C@H]2CO)cc1 | inactive | inactive | inactive | inactive | – | inactive | inactive | inactive | inactive | inactive | – |
